Results taken from the supplement of paper PMC8007513.
Where a name gives a salt, the structure may show the parent alone. ± gives the standard error. Out of some 1,300 compounds screened, about 130 (10%) showed an effect of 50% or more. Only a selection was taken, and strong results are over-represented in it overall.

Tested on: Trichoderma virens ATCC 9645
Test: growth yield (OD600) with compound + IPBC relative to untreated control; higher = less growth inhibition
Details: compound concentration: 100 uM, IPBC concentration: 200 ng/ml
In short: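 Spores of Trichoderma virens ATCC 9645, taken from potato dextrose agar plates grown for 7 days, were suspended at 15,000 spores ml^−1 in potato dextrose broth. In 96-well plates, 100 μl aliquots held library compounds at 100 μM final, either alone or together with a biocide at 200 ng ml^−1, and were grown at 30 °C. A BioTek EL800 read OD600 at 40 h and 72 h. Growth values are given relative to the control lacking both agents and are means of duplicate screens.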

| SMILES | growth yield (40 h) | growth yield (72 h) |
| --- | --- | --- |
| O=C(O)c1ccccc1Nc1cccc(C(F)(F)F)c1 [Flufenamic acid] + CCCCNC(=O)OCC#CI [3-iodo-2-propynyl butylcarbamate (IPBC)] | 29.1 ± 2.1% | 59.05 ± 0.32% |
| COc1ccc([C@@H]2Sc3ccccc3N(CCN(C)C)C(=O)[C@@H]2OC(C)=O)cc1 [Diltiazem hydrochloride] + CCCCNC(=O)OCC#CI [3-iodo-2-propynyl butylcarbamate (IPBC)] | 80.85 ± 0.48% | 88.4 ± 2.2% |
| CCN(CC)C(=S)SSC(=S)N(CC)CC [Disulfiram] + CCCCNC(=O)OCC#CI [3-iodo-2-propynyl butylcarbamate (IPBC)] | 33.7 ± 3.8% | 92.4 ± 1.6% |
| O=C(O)Cc1sc(-c2ccccc2)nc1-c1ccc(Cl)cc1 [Fentiazac] + CCCCNC(=O)OCC#CI [3-iodo-2-propynyl butylcarbamate (IPBC)] | 25.4% | 77.1 ± 16% |
| N=C(N)NC(=N)NCCc1ccccc1 [Phenformin hydrochloride] + CCCCNC(=O)OCC#CI [3-iodo-2-propynyl butylcarbamate (IPBC)] | 86.25 ± 0.48% | 92 ± 2.4% |
| CC(C)C[C@H](CN)CC(=O)O [Pregabalin] + CCCCNC(=O)OCC#CI [3-iodo-2-propynyl butylcarbamate (IPBC)] | 85.3 ± 0.79% | 89.14 ± 0.21% |
| CC(C)NC(=N)NC(=N)Nc1ccc(Cl)cc1 [Proguanil hydrochloride] + CCCCNC(=O)OCC#CI [3-iodo-2-propynyl butylcarbamate (IPBC)] | 92.8 ± 2.2% | 104 ± 1.8% |
| CCn1cc(C(=O)O)c(=O)c2cc(F)c(N3CCNC(C)C3)c(F)c21 (configuration not stated) [Lomefloxacin hydrochloride] + CCCCNC(=O)OCC#CI [3-iodo-2-propynyl butylcarbamate (IPBC)] | 87.4 ± 8.3% | 96.3 ± 6.5% |
| NC[C@@H]1O[C@H](O[C@H]2[C@@H](O)[C@H](O[C@@H]3[C@@H](O)[C@H](N)C[C@H](N)[C@H]3O[C@H]3O[C@H](CO)[C@@H](O)[C@H](O)[C@H]3N)O[C@@H]2CO)[C@H](N)[C@@H](O)[C@@H]1O [Paromomycin sulfate] + CCCCNC(=O)OCC#CI [3-iodo-2-propynyl butylcarbamate (IPBC)] | 84 ± 7.2% | 86.5 ± 2.2% |
| CCCc1nc(C(C)(C)O)c(C(=O)O)n1Cc1ccc(-c2ccccc2-c2nnn[nH]2)cc1 [Olmesartan] + CCCCNC(=O)OCC#CI [3-iodo-2-propynyl butylcarbamate (IPBC)] | 107 ± 1.3% | 104 ± 1.4% |
| CCCNC(=O)NS(=O)(=O)c1ccc(Cl)cc1 [Chlorpropamide] + CCCCNC(=O)OCC#CI [3-iodo-2-propynyl butylcarbamate (IPBC)] | 93.7 ± 4.1% | 102 ± 2.2% |
| O=C(OCCOCCO)c1ccccc1Nc1cccc(C(F)(F)F)c1 [Etofenamate] + CCCCNC(=O)OCC#CI [3-iodo-2-propynyl butylcarbamate (IPBC)] | 59.2 ± 1.4% | 94.4 ± 2.1% |
| Nc1nc(/C(=C/CC(=O)O)C(=O)N[C@@H]2C(=O)N3C(C(=O)O)=CCS[C@H]23)cs1 [Ceftibuten] + CCCCNC(=O)OCC#CI [3-iodo-2-propynyl butylcarbamate (IPBC)] | 92.4 ± 4.8% | 94 ± 3.1% |
| CCCN(CCC)S(=O)(=O)c1ccc(C(=O)O)cc1 [Probenecid] + CCCCNC(=O)OCC#CI [3-iodo-2-propynyl butylcarbamate (IPBC)] | 81.5 ± 4.9% | 86.1 ± 0.73% |
| C=CCC1(CC(C)C)C(=O)NC(=O)NC1=O [Butalbital] + CCCCNC(=O)OCC#CI [3-iodo-2-propynyl butylcarbamate (IPBC)] | 85.6 ± 1.4% | 93.2 ± 0.94% |
| O=C(O)CCc1nc(-c2ccccc2)c(-c2ccccc2)o1 [Oxaprozin] + CCCCNC(=O)OCC#CI [3-iodo-2-propynyl butylcarbamate (IPBC)] | 72.7 ± 4.5% | 85.47 ± 0.73% |
| N=C(NCCCCCCNC(=N)NC(=N)Nc1ccc(Cl)cc1)NC(=N)Nc1ccc(Cl)cc1 [Chlorhexidine] + CCCCNC(=O)OCC#CI [3-iodo-2-propynyl butylcarbamate (IPBC)] | 4.61 ± 0.16% | 3.67 ± 0.32% |
| CN(C)c1cc(NC(=O)CNC(C)(C)C)c(O)c2c1C[C@H]1C[C@H]3[C@H](N(C)C)C(O)=C(C(N)=O)C(=O)[C@@]3(O)C(O)=C1C2=O [Tigecycline] + CCCCNC(=O)OCC#CI [3-iodo-2-propynyl butylcarbamate (IPBC)] | 80.7 ± 3.5% | 79 ± 2% |
| CN[C@@H]1[C@@H](O[C@H]2O[C@H](CO)[C@@H](N)[C@H](O)[C@H]2O)OC2C[C@@H](N)[C@@H](O[C@H]3[C@H](O)[C@@H](O)[C@H](N)C[C@@H]3N)OC2[C@@H]1O (some centres not stated) [Apramycin] + CCCCNC(=O)OCC#CI [3-iodo-2-propynyl butylcarbamate (IPBC)] | 96.6 ± 4.1% | 97.1 ± 1.5% |
| COC1=C(OC)C(=O)C(CCCCCCCCCCO)=C(C)C1=O [Idebenone] + CCCCNC(=O)OCC#CI [3-iodo-2-propynyl butylcarbamate (IPBC)] | 49.1 ± 8.1% | 73.9 ± 4.5% |
| NC(=O)N1c2ccccc2C=Cc2ccccc21 [Carbamazepine] + CCCCNC(=O)OCC#CI [3-iodo-2-propynyl butylcarbamate (IPBC)] | 92.8 ± 1.9% | 93.8 ± 1.1% |
| COc1cc2c(c(OC)c1OC)-c1ccc(OC)c(=O)cc1[C@@H](NC(C)=O)CC2 [Colchicine] + CCCCNC(=O)OCC#CI [3-iodo-2-propynyl butylcarbamate (IPBC)] | 88.5 ± 6.8% | 92.9 ± 1.7% |
| O=C(O)c1cccnc1Nc1cccc(C(F)(F)F)c1 [Niflumic acid] + CCCCNC(=O)OCC#CI [3-iodo-2-propynyl butylcarbamate (IPBC)] | 63.9 ± 2.9% | 85.2 ± 3.1% |
| CCCN(CCC)CCc1cccc2c1CC(=O)N2 [Ropinirole hydrochloride] + CCCCNC(=O)OCC#CI [3-iodo-2-propynyl butylcarbamate (IPBC)] | 84.8 ± 1.3% | 90.61 ± 0.42% |
| OC(c1cc(C(F)(F)F)nc2c(C(F)(F)F)cccc12)C1CCCCN1 (configuration not stated) [Mefloquine hydrochloride] + CCCCNC(=O)OCC#CI [3-iodo-2-propynyl butylcarbamate (IPBC)] | 74.8 ± 4% | 103 ± 3.4% |
| O=C(O)Cc1ccc(-c2ccccc2)cc1 [Felbinac] + CCCCNC(=O)OCC#CI [3-iodo-2-propynyl butylcarbamate (IPBC)] | 56.2 ± 4.1% | 91.9 ± 4.6% |
